Source: ChEMBL document CHEMBL3988442, “University of Dundee, Small-Polar-MMV Screening Library” (2021)
For some assays here: Entries with a potency or affinity are not part of this list.

Legend:
Design in all cases: scale not given: direction of the effect not stated beside the values
[1] = biological target: Protein translocase subunit SecA (Escherichia coli (strain K12)) (UniProt P10408); test: Assay to Identify E. coli SecA ATPase Inhibitors; assay type: functional; conditions: 30 µM
[2] = biological target: T1, Ubiquitin-activating enzyme e1, putative (Leishmania donovani (strain BPK282A1)) (UniProt E9BSI1); test: Leishmania donovani Ubiquitin Activating Enzyme (LdE1); assay type: functional; conditions: 30 µM
T1 sequence (whole entry): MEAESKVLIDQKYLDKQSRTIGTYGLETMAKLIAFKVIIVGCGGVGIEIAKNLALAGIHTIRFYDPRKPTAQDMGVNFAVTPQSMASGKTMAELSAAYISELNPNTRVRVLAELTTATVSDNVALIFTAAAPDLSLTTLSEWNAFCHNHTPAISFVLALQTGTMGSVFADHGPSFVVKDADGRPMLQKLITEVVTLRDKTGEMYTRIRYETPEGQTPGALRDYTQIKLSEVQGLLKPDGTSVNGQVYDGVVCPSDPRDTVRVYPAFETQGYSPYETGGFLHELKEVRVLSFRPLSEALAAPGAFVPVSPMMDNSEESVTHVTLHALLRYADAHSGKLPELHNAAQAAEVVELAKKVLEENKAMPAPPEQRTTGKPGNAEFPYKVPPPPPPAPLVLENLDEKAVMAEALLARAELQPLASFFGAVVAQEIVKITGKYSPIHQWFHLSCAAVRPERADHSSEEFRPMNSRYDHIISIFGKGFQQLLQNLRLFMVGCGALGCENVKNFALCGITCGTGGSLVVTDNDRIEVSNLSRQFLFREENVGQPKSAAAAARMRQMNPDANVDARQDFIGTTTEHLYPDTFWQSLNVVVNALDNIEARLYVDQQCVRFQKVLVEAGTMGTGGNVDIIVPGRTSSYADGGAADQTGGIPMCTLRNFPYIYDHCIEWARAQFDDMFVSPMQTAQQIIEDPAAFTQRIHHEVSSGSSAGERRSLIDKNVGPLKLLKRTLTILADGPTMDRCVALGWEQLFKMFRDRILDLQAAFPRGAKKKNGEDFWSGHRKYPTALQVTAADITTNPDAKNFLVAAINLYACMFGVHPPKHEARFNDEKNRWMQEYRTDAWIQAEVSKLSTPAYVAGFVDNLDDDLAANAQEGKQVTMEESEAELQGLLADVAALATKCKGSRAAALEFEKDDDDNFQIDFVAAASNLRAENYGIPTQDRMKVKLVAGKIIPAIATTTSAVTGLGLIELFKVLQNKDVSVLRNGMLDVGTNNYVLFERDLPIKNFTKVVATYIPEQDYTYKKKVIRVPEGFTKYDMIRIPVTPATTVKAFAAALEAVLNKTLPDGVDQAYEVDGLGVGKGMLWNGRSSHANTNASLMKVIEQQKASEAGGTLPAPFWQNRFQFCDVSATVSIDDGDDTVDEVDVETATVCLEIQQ

[3] = biological target: AMP-activated protein kinase, AMPK (Homo sapiens) (UniProt P54646+O43741+P54619+Q9UGJ0+Q9Y478+Q13131+Q9UGI9); test: AMP-dependent Kinase enzyme assay. An in vitro enzyme assay that detects ADP turnover that is directly proportional to AMPK activity. This uses naive AMPK that is activated during the assay with MK-8722; assay type: functional; conditions: 30 µM
[4] = biological target: Sialic acid-binding Ig-like lectin 9 (Homo sapiens) (UniProt Q9Y336); test: Hs-Siglec9 ALPHAscreen SOP 20170721; conditions: 10 µM
Sialic acid-binding Ig-like lectin 9 (Homo sapiens), sequence (Q9Y336 whole entry): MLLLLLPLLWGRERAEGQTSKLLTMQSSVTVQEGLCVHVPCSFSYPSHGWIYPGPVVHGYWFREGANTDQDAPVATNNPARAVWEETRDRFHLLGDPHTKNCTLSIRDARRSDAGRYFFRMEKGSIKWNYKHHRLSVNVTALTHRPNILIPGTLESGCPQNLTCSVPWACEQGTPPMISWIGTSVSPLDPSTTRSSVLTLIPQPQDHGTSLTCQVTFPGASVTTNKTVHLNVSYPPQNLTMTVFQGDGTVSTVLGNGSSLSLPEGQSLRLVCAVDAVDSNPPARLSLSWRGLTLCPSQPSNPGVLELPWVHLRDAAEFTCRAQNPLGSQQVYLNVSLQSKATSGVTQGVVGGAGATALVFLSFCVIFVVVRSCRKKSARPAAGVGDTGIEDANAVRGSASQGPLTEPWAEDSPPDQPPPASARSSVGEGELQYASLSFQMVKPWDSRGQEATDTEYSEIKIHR

Trypanosoma cruzi = test: Trypanosoma cruzi phosphomannomutase and mannose-1-phosphate guanylyltransferase assay; assay type: functional; conditions: 10 µM
[5] = biological target: T2, Arginase-2, mitochondrial (Homo sapiens) (UniProt P78540); test: in vitro enzyme assay to detect the production of urea directly proportional to the activity of Arginase II; assay type: functional; conditions: 33.3 µM; also: in the data most compounds retested in dose-response had high values
T2 sequence (whole entry): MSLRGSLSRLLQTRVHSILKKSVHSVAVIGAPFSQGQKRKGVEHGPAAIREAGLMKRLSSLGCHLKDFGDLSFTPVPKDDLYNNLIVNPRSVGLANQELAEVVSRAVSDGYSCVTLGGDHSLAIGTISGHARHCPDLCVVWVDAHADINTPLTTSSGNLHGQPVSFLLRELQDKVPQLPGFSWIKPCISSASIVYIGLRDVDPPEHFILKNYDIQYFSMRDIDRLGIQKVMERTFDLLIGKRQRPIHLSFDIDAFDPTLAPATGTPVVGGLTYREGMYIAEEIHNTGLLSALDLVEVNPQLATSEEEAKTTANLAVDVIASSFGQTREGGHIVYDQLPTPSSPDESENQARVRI

[6] = biological target: T3, Proteasome subunit beta (Trypanosoma cruzi) (UniProt O96673); test: Trypanosoma cruzi proteasome chymotrypsin-like activity (TcProtChymo) assay.; also: in the data most compounds retested in dose-response had high values; assay type: functional; conditions: 9.37 µM
T3 sequence (whole entry): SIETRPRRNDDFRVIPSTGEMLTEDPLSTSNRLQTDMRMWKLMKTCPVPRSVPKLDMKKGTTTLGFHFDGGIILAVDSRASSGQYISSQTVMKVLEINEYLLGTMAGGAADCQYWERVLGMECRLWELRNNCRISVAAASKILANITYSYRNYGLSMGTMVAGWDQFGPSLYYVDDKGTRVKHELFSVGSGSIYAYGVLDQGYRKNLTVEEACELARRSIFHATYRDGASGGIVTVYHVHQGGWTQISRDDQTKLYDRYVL

Homo sapiens = organism: Homo sapiens; test: To identify inhibition of the IFN signalling (Jak-Stat) pathway via expression of an eGFP reporter gene under the control of an IFN-stimulated response element (ISRE) containing MxA promoter.; assay type: functional; conditions: 30 µM
[7] = biological target: T4, Tyrosyl-tRNA synthetase, putative (Trypanosoma cruzi (strain CL Brener)) (UniProt Q4DSP6); test: Trypanosoma cruzi tyrosyl tRNA synthetase (TcYRS) _High Tyrosine SOP; assay type: functional; conditions: 30 µM; also: in the data most compounds retested in dose-response had high values
T4 sequence (whole entry): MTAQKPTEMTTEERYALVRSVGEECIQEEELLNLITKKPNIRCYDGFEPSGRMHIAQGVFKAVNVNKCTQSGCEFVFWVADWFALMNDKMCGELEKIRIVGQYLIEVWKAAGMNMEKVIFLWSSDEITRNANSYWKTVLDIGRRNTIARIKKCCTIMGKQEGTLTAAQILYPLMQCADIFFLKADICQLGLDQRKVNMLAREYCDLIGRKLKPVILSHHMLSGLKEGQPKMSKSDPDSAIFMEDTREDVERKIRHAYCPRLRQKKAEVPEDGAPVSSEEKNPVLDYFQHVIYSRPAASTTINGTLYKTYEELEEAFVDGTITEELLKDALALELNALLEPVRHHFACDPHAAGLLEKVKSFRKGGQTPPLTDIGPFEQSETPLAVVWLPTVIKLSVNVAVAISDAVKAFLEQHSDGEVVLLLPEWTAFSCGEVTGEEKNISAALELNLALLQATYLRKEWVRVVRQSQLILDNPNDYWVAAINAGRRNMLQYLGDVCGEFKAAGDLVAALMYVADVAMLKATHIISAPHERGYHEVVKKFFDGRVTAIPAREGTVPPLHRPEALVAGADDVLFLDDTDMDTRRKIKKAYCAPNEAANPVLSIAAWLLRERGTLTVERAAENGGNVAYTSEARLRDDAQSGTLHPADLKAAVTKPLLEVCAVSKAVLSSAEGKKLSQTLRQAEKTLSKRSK

[8] = biological target: T4, Tyrosyl-tRNA synthetase, putative (Trypanosoma cruzi (strain CL Brener)); test: Trypanosoma cruzi tyrosyl tRNA synthetase (TcYRS) SOP; assay type: functional; conditions: 30 µM
[9] = biological target: Chromo domain-containing protein 1 (Saccharomyces cerevisiae (strain ATCC 204508 / S288c) (Baker's yeast)) (UniProt P32657); test: ScCHD-1 Enzyme Inhibition Assay; assay type: functional; conditions: 30 µM; also: in the data most compounds retested in dose-response had high values
Chromo domain-containing protein 1 (Saccharomyces cerevisiae (strain ATCC 204508 / S288c) (Baker's yeast)), sequence (P32657 whole entry, the tested form may be a part): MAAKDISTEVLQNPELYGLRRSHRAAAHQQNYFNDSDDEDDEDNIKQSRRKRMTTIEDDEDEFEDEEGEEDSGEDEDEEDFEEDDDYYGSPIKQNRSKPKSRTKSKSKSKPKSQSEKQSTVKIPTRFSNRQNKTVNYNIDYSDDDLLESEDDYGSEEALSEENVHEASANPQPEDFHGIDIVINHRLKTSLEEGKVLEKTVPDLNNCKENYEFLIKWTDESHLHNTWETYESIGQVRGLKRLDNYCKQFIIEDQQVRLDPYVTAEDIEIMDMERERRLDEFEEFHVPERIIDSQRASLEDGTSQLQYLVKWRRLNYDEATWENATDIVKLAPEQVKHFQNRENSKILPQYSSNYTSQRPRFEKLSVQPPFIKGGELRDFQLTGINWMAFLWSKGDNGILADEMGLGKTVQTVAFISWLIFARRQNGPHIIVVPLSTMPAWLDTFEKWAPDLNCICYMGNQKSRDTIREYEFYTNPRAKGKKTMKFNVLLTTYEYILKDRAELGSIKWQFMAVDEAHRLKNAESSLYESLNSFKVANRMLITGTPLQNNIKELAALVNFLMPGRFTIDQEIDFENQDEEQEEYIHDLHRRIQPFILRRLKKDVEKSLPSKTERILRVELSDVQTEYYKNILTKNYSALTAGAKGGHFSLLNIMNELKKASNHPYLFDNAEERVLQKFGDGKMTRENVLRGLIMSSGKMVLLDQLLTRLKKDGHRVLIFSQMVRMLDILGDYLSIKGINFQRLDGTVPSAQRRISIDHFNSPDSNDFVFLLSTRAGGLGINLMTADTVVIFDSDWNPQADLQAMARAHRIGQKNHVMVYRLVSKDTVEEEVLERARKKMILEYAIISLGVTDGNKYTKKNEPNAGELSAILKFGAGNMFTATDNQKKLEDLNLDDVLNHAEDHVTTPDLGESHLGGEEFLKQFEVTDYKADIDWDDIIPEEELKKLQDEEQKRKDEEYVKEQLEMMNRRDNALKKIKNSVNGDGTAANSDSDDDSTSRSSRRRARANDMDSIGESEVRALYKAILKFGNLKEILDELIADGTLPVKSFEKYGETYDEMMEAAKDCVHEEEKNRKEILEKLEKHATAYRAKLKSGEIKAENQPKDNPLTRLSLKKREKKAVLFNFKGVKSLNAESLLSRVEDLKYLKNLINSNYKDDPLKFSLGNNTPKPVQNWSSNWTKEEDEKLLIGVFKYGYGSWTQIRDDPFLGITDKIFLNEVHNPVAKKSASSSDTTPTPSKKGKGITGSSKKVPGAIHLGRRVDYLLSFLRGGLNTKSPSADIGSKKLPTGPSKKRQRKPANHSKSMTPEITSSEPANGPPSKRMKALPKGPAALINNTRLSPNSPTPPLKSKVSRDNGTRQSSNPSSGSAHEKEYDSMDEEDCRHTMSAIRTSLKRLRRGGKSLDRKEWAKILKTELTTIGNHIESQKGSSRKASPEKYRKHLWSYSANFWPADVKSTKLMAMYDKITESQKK

Protein translocase subunit SecA (Escherichia coli (strain K12)), sequence (P10408 whole entry): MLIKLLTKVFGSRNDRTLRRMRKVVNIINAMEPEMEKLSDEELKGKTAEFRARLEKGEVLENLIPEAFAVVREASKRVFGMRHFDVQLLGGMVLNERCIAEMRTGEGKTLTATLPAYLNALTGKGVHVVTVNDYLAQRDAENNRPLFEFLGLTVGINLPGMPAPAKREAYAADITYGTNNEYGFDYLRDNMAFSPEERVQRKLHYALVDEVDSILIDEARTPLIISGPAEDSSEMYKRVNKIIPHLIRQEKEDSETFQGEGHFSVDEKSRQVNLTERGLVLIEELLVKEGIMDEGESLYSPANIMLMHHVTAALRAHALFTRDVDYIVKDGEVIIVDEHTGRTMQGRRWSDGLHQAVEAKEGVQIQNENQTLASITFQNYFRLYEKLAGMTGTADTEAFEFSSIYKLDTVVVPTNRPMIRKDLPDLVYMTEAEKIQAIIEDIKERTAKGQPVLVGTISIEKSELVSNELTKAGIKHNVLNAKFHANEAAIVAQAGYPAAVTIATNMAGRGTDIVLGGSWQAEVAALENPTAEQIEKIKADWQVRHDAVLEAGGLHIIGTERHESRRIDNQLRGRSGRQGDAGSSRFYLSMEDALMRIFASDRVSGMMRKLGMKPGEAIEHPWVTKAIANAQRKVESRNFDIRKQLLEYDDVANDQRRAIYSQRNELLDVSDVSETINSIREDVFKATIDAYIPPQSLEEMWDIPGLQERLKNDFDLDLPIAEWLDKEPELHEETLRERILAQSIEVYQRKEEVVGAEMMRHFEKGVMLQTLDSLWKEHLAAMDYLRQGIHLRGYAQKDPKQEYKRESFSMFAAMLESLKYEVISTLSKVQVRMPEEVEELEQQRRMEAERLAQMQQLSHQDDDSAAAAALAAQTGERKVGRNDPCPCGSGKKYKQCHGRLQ

Structure (SMILES)	Percent Effect [1] [%]	Percent Effect [2] [%]	Percent Effect [3] [%]	Percent Effect [4] [%]	Percent Effect (Trypanosoma cruzi) [%]	Percent Effect [5] [%]	Percent Effect [6] [%]	Percent Effect (Homo sapiens) [%]	Percent Effect [7] [%]	Percent Effect [8] [%]	Percent Effect [9] [%]
CCc1nnc(CNCC2CCN(CC(O)c3ccccc3)CC2)o1 (stereo unspecified)	-4.81	19	-3.87	-2.88	-2.15	-7.1	11.5	14	-2.08	12.7	-30.3
Cc1nc(C)c(C(=O)NCCNC(=O)c2ccc(F)cc2F)s1	-1.94	10.8	-1.06	22.4	5.85	-4.25	15.8	16.4	8.91	23.2	-8.6
CC(=O)NCC(=O)N1CCN(CC2CC2)c2ncccc2C1	-4.55	8	8.23	6.27	-0.394	-0.233	11	0.904	9.57	16.7	-2.61
OC1CCCN(Cc2c(-c3ccco3)[nH]c3ncccc23)C1 (stereo unspecified)	-4.22	25.7	-13.3	19	2.17	-1.16	11.1	20.3	6.45	19.5	-18.1
Cc1cnn(CC2CCCN2C(=O)CCc2c(C)noc2Cl)c1 (stereo unspecified)	-2.86	-2.63	5.68	-4.15	7.11	4.73	13.5	-23.3	5.32	5.2	1.72
CCN(CC)CCNc1ncc(-c2cc(C)no2)c(-c2ccoc2C)n1	-7.13	20.3	6.82	3.2	2.77	-3.94	8.74	0.0946	5.38	14.3	-20.7
COc1cc(CNCc2c(C(C)C)nn(C)c2N(C)C)ccn1	-0.0523	15.8	-8.02	2.55	1.13	-3.06	14	-9.51	4.41	4.88	-6.52
Cc1nc(C)n(CC2CN(CC(=O)Nc3cccnc3)CCO2)n1 (stereo unspecified)	-3.48	4.17	1.48	-1.08	-0.486	2.65	2.1	-1.3	4.21	5.13	0.336
CN1CCN(c2ncccc2CNc2ncccc2C#N)CC1	-5.21	8.11	-1.66	20.8	-2.44	3.72	3.86	-10.1	4.3	13.6	-4.55
Cc1n[nH]c(C)c1C1CCCN1C(=O)NCCSC(C)(C)C (stereo unspecified)	-2.09	0	3.06	-3.83	-1.37	-0.909	0.887	4.14	3.23	-2.5	-1.95
Cc1nnc(N2C[C@@H](OCCCn3cccn3)[C@H]3OCCC[C@H]32)s1	-0.829	5.48	-5.05	10.8	1.79	-5.19	24.9	-5.83	7.29	16.1	-7.05
CN(C)c1ccc(CC(=O)N[C@@H]2CCNC[C@H]2O)cc1	-6.67	5.41	-14.5	7.45	2.05	0.744	-1.46	-17.6	7.53	11.1	-2.77
N#CCCN(C(=O)CN1CCCC1C1CCCCC1)c1ccccc1 (stereo unspecified)	-2.43	0	-4.92	3.65	-1.56	2.5	15.1	17.1	12.9	8.54	0.924
CC(=O)NC(C)c1ccc(OCC2CC2)c(F)c1 (stereo unspecified)	-2.63	5.26	-0.202	5	3.21	-9.47	4.7	7.74	4.25	7.79	-7.19
Cc1nsc(NC(=O)N2CCC(C(C)(C)O)CC2)n1	1.56	5.41	-3.48	-1.81	-8.11	1.74	14.2	5.12	1.07	6.17	-3.72
CCC(=O)N1CCc2nc3cc(OC)c(OC)cc3c(=O)n2CC1	-8.64	9.46	-6.48	12.5	5.34	-1.62	8.58	6.53	2.15	11.7	-28.2
